Source: PubChem BioAssay
Only some compounds are listed: those with a hit (about 1.1% of all), similar ones and a draw of the others.
Integrin act MD: activators of alpha7 integrin expression for muscular dystrophy | alpha7betagal myoblasts, beta-gal FDG fluorescence, 48 h | Potency, µM (top dose mostly 38.3 µM), inactives show at the top dose activation, most hits filed as activators | 350,000 tested, 0.064% active | AID 624291;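 further: potency means the concentration at half of the fitted maximal effect; 100% = response of the positive control SU9516; nearly all actives have a fitted effect of over 60% in size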
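Alpha7betagal+/- myoblasts (passage 13) were plated 16-24 hr, then exposed to compounds (1:260 dilution of DMSO stock) for 48 hours at 37C. After MPER lysis, β-galactosidase reporter activity was read as FDG fluorescence (ex 480/em 540) after 30 minutes.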
TrxR1 inh: rat TrxR1 inhibition; recombinant rTrxR1, NADPH fluorescence consumption, selenite substrate; Potency, µM (top dose mostly 114 µM), for inactives: top-dose activity change, negative = inhibition, actives largely listed as inhibitors; 390,000 tested, 1% active; O89049; further: potency means the concentration at half of the fitted maximal effect; nearly all actives have a fitted effect of over 65% in size
Target sequence (O89049 whole entry, looked up): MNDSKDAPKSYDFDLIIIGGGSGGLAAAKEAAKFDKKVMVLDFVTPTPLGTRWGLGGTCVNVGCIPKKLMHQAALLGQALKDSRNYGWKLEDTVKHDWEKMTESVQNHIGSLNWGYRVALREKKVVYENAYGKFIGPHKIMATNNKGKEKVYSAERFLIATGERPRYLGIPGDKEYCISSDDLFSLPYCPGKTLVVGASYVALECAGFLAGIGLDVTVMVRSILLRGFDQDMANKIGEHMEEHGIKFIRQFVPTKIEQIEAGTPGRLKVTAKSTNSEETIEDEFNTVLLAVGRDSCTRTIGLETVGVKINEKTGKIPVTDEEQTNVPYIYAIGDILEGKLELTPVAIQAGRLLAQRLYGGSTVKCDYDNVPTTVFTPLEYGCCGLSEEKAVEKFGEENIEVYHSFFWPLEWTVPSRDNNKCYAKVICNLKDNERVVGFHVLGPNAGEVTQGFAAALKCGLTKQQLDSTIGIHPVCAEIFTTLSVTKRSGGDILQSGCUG
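Rat TrxR1 (90 nM in the dispensed reagent) was pre-reduced with 400 uM NADPH for 5 min at room temperature, then incubated with compound for 15 min. After 400 uM selenite was added, NADPH fluorescence (Ex 340/Em 450 nm) was followed for 8 min.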
GALK inhibitor: galactokinase (human) inhibition. P51570. Purified GALK, Kinase-Glo residual ATP luminescence. Potency, µM (series often up to 57.5 µM), inactives show at the highest dose activity change, negative = inhibition, most hits filed as inhibitors. 270,000 tested, 0.007% active. AID 1868; further: potency means the concentration at half of the fitted maximal effect
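The enzyme phosphorylates galactose (100 uM) using ATP (35 uM); inhibition is detected as higher residual ATP, quantified by bioluminescence after 1 h reaction at room temperature, pH 8.0.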
TrxR1 substrate: substrates of rat thioredoxin reductase 1; purified TrxR1 substrate turnover, NADPH consumption readout; Potency, µM (series often up to 114 µM), for the others: top-dose activity change, negative = substrate turnover; O89049; 390,000 tested, 0.01% active; AID 588456; further: potency means the concentration at half of the fitted maximal effect; nearly all actives have a fitted effect of over 50% in size
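Rat TrxR1, dispensed at 90 nM, was prereduced with 400 uM NADPH (final) for 5 min at ~22 deg C, then incubated with compound 15 min before 400 uM selenite. A first-read NADPH fluorescence drop versus no-compound background flagged substrates.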
LDHA inh: LDHA (human) enzyme inhibition | purified LDHA, NADH/diaphorase-resazurin fluorescence; stronger effect = lower value | activity change, % (values are at about 110 or 230 µM) | 480,000 tested, 0.15% active | AID 1347041; in the data active means activity change below about -30%; inconclusive means mostly about -25% to -30%;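 further: plate controls were DMSO wells for no effect and wells without enzyme for full effect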
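Human LDH5 (2 nM) was incubated with 0.06 mM NADH and 0.2 mM pyruvate for 5 min at room temperature in Tris pH 7.4. Remaining NADH was coupled through diaphorase/resazurin, and resorufin fluorescence was read at 0 and 20 min.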
PI4K2A inh: PI4K2A (human) kinase inhibition; Q9BTU6; purified PI4K2A, ADP-Glo luminescence, 1 h; stronger effect = lower value; activity change, negative = inhibition, % at 76.9 µM; 420,000 tested, 0.13% active; AID 1346378; in the data active means activity change below about -50%; inconclusive means mostly about -30% to -49%;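 further: -100% = wells without enzyme as full effect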
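PI4K2A activity was measured by ADP-Glo luminescence: enzyme (4 ug/mL stock) and phosphatidylinositol (1.2 mM stock) in Tris pH 7.5/MgCl2/EGTA/Triton X-100 buffer were reacted with ATP (300 microM stock) for one hour at ambient temperature.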
Starred values were filed as active, the others as inactive; ! = not confirmed by another sample; [ ] = another dose, or the depositor's remark. Unless noted, the call rests on the fitted dose curve; in most records, active means well fitted curve in the direction sought with a large enough effect; inconclusive means small, poorly fitted or top-dose-only effect, or another doubt; inactive means no such curve, though single readings can be large; an effect the other way counts as inactive or inconclusive. Unless noted, on the % scale 0 is the no-effect control and ±100 the full control effect.

Cc1ccc(S(=O)(=O)N2CCN(c3nc4ccccc4nc3-n3nc(C)cc3C)CC2)cc1 was read as Integrin act MD -3%, TrxR1 inh 13%[57.1 µM], GALK inhibitor -1%, TrxR1 substrate 12%[57.1 µM], LDHA inh 3 and PI4K2A inh -6.
Screening CC(=O)c1ccc(OCCCC(=O)Nc2ccc3c(C)cc(=O)oc3c2)cc1 returned LDHA inh 5.
For O=C(CSc1nc2ccccc2o1)N1CCN(CC(=O)N2CCCC2)CC1 the results were LDHA inh 5.
`COc1ccc(OC)c(C(c2c(C)[nH][nH]c2=O)c2c(C)[nH][nH]c2=O)c1` gave Integrin act MD -24%, TrxR1 inh -12%, GALK inhibitor -1%, TrxR1 substrate -3%, LDHA inh 16 and PI4K2A inh inconclusive.
For O=[N+]([O-])c1ccc(-c2ccn[nH]2)o1 the results were Integrin act MD -10%, TrxR1 inh 3.5µM*, GALK inhibitor 3%, TrxR1 substrate 2%[57.1 µM], LDHA inh 5 and PI4K2A inh -3.
`CCCOc1ccc(C2C(C(=O)c3ccc(C)o3)=C(O)C(=O)N2CCN2CCOCC2)cc1OC` (stereo unspecified) gave Integrin act MD -18%, TrxR1 inh 50µM*, GALK inhibitor 0%, TrxR1 substrate -6%, LDHA inh 2 and PI4K2A inh 5.
Screening COC(=O)c1ccccc1NC(=O)c1nc(S(=O)(=O)Cc2cccc(C)c2)ncc1Cl returned TrxR1 inh 1.4µM*, TrxR1 substrate 8%, LDHA inh -7 and PI4K2A inh 1.
For CCN(CC)c1ccc2c(-c3ccc(S(=O)(=O)O)cc3S(=O)(=O)[O-])c3ccc(=[N+](CC)CC)cc-3oc2c1 the results were Integrin act MD -76%, TrxR1 inh -2%[57.1 µM], GALK inhibitor 10%, TrxR1 substrate 10%[57.1 µM], LDHA inh -232* and PI4K2A inh inconclusive.
`O=C(N[C@@H](Cc1ccccc1)C(=O)CCl)OCc1ccccc1` gave TrxR1 inh 21µM*, TrxR1 substrate 9%[57.1 µM], LDHA inh -3 and PI4K2A inh 23.
`COc1cccc(C=C(C#N)C(=O)c2ccccc2)c1` gave LDHA inh -4 and PI4K2A inh -5.
`Cc1ccc(C)c(OCCCC(C)(C)C(=O)O)c1` gave TrxR1 inh 32%, GALK inhibitor 0%, TrxR1 substrate 10%, LDHA inh -20 and PI4K2A inh -62*!.
For CS(=O)(=O)Nc1ccc(C2=NN(S(C)(=O)=O)C(c3ccccc3)C2)cc1 (stereo unspecified) the results were Integrin act MD -9%, TrxR1 inh 79µM*, GALK inhibitor 0%, TrxR1 substrate 163%, LDHA inh -1 and PI4K2A inh 3.
`CCCCN(C(=O)c1cccnc1OCC)c1c(N)n(Cc2ccccc2)c(=O)[nH]c1=O` gave LDHA inh 5.
`CCO[C@@H]1OC(C(=O)NCc2ccccc2)=C[C@H](C)[C@H]1CCCO` gave Integrin act MD 31%, TrxR1 inh -8%, GALK inhibitor 0%, TrxR1 substrate -2%, LDHA inh 0 and PI4K2A inh -2.
CC(=O)N(C)C1=C(O)c2ccccc2C(=O)C1=O was read as Integrin act MD 16%, TrxR1 inh -20%, GALK inhibitor -1%, TrxR1 substrate -11%, LDHA inh 22 and PI4K2A inh -24.
Screening CN(C1=C(NC(=O)c2ccccc2)C(=O)c2ccccc2C1=O)C1CCS(=O)(=O)C1 (stereo unspecified) returned Integrin act MD -63%, TrxR1 inh 50µM*, GALK inhibitor 0%, TrxR1 substrate -3%, LDHA inh 14 and PI4K2A inh -16.
`CC1CCC/C(=C(\C#N)c2nc(-c3ccccc3)cs2)C1` (stereo unspecified) gave LDHA inh 8.
CCCCNC(=O)CSc1nnc(Cc2ccc(Cl)c(Cl)c2)c(=O)[nH]1 was read as Integrin act MD 1.4µM*, TrxR1 inh 13%, GALK inhibitor -6%, TrxR1 substrate -4%, LDHA inh -4 and PI4K2A inh -3.
Cc1ccccc1NC(=O)CSc1n[nH]c(-c2ccco2)n1 was read as Integrin act MD 3%, TrxR1 inh -7%, GALK inhibitor 1%, TrxR1 substrate -7%, LDHA inh -2 and PI4K2A inh 2.
`O=C1CC(Nc2ccc(N3CCOCC3)cc2)C(=O)N1Cc1ccccc1` (stereo unspecified) gave Integrin act MD -6%, TrxR1 inh inconclusive, GALK inhibitor 0%, TrxR1 substrate 5%, LDHA inh 13 and PI4K2A inh -6.
`CC(=O)C1=C(C)OC(N)=C(C#N)C1c1ccco1` (stereo unspecified) gave Integrin act MD -17%, TrxR1 inh 11µM*, GALK inhibitor -3%, TrxR1 substrate 2%[57.1 µM], LDHA inh 11 and PI4K2A inh -11.
CCN1C(SCC(=O)Nc2ccccc2)=NS(=O)(=O)c2ccccc21 was read as LDHA inh 5.
For N#Cc1ccc(/C=N/Nc2ccccc2C(F)(F)F)cc1 the results were LDHA inh 0.
For Cc1ccc(CNC(=O)C2CCC(=O)N(CC3CCCCC3)C2)o1 (stereo unspecified) the results were Integrin act MD -24%, TrxR1 inh 50µM*, GALK inhibitor -6%, TrxR1 substrate -13%, LDHA inh -3 and PI4K2A inh -2.
OC1=C(O)c2nc3cc(C(F)(F)F)ccc3nc21 was read as Integrin act MD -28%, TrxR1 inh 2µM*, GALK inhibitor 0%, TrxR1 substrate -5%, LDHA inh -2 and PI4K2A inh 9.
O=C1CC(Sc2nnc(-c3ccccc3)o2)C(=O)N1c1ccccc1 (stereo unspecified) was read as Integrin act MD -64%, TrxR1 inh 7.1µM*, GALK inhibitor 1%, TrxR1 substrate -1%, LDHA inh -13 and PI4K2A inh 0.
Screening CCOc1ccc(C(C)=O)cc1COC(=O)c1ccc(C(N)=O)cc1 returned LDHA inh 3.
Screening NC(=O)COC(=O)c1cc(-c2ccco2)nc2ccccc12 returned Integrin act MD 7%, TrxR1 inh 79µM*, GALK inhibitor 0%, TrxR1 substrate 60%, LDHA inh -18 and PI4K2A inh -6.
Screening Cc1ccc(CCC(=O)N(C)Cc2cccs2)cc1 returned LDHA inh 2.
For Cc1ccc(-c2nc(CS(=O)CC(=O)NC3CC3)c(C)o2)cc1 (stereo unspecified) the results were Integrin act MD inconclusive, TrxR1 inh 19%, GALK inhibitor 4%, TrxR1 substrate 4%, LDHA inh 0 and PI4K2A inh -1.
`CC1CCCCN1c1nc2nnnn2c2sc3c(c12)CCN(Cc1ccccc1)C3` (stereo unspecified) gave LDHA inh 13.
`CC1=NN(c2nc(C)cc(C)n2)C(=O)C1Cc1ccc(Cl)cc1` (stereo unspecified) gave LDHA inh -36*.
`Cc1ccc(CNC(=O)C2(CC(=O)NC(C)C)CCCC2)cc1` gave LDHA inh 0.
CCN(CC)CCCNc1ccc2ncn3c4ccc(O)cc4c(=O)c1c23 was read as Integrin act MD -21%, TrxR1 inh 9%[11.4 µM], TrxR1 substrate -11%[57.1 µM], LDHA inh 28 and PI4K2A inh -50*.
